Data published in PubChem BioAssay (Tox21).
Results filed as inconclusive are left out. Activity calls are given as the source filed them. Unless noted, calls follow the shape of the dose curve; as a rule, active = well fitted curve in the direction sought with a large enough effect in the repeat runs; inconclusive = weak or mixed curves; inactive = no such curve, though single readings can be large; an effect the other way counts as inactive or inconclusive.

Legend:
[1] = qHTS assay to identify small molecule agonists of the hypoxia (HIF-1) signaling pathway - cell viability counter screen (AID 1224844; calls by dose curve; also: nearly all actives have a fitted effect of over 50% in size)
Method in brief: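 Same wells as the HIF-1 reporter screen; ME-180 cells carrying HRE-bla, 17 hr treatment at 37C; CellTiter-Glo luminescence read after 30 min at room temperature.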

[2] = qHTS assay to identify small molecule agonists of H2AX (AID 1224845; active = well fitted activation curve with a large enough effect in the signal ratio in the repeat runs, not every such curve was filed as active; the % refers to the signal ratio)
Method in brief: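 Wild-type CHO-K1 cells, plated overnight, exposed 3hr at 37C to 15 concentrations (0.76% DMSO final). Lysed, then HTRF anti-pH2AX (S139) cryptate and anti-H2AX-d2 antibodies, 24 hr room temperature; 665/620 nm emission read.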

[3] = qHTS assay to identify small molecule agonists of the hypoxia (HIF-1) signaling pathway (AID 1224846; active = well fitted activation curve with a large enough effect in the signal ratio in the repeat runs, not every such curve was filed as active; the % refers to the signal ratio)
Method in brief: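 In ME-180 cells bearing an HRE-bla construct, 17 h treatment with DMSO-dissolved compounds at 37C was followed by CCF4-AM loading to quantify reporter induction.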

[4] = qHTS assay to identify small molecule agonists of H2AX - cell viability counter screen (AID 1224847; calls by dose curve; also: top concentration of the series differs between compounds; nearly all actives have a fitted effect of over 30% in size)
Method in brief: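 Cells plated first: CHO-K1, 1000 per well in 10% FBS medium, incubated overnight at 37C. Then 15-point compound titration added (final DMSO 0.76%) for 3 hr. Finally CellTiter-Glo added and luminescence read.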

[5] = qHTS RealTime-Glo MT Cell Viability Assay in HepG2 cells - 24 hour (AID 1224867); also: nearly all actives have a fitted effect of over 50% in size
Method in brief: (§1)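 qHTS, HepG2, 600 cells/well, RealTime-Glo (NanoLuc + prosubstrate) added with cells; 5 h preincubation; DMSO compound addition; 37 C; luminescence at 0/8/16/24/32/40 h.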

[6] = qHTS RealTime-Glo MT Cell Viability Assay in HEK293 cells - 32 hour (AID 1224868); also: top concentration of the series differs between compounds; nearly all actives have a fitted effect of over 50% in size
Method in brief: (§2)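 Assay medium contained NanoLuc luciferase plus cell-permeant prosubstrate, added with HEK293 cells at 600 cells/well. After 5 h at 37 C/5% CO2 compounds were added; plates stayed at 37 C for 40 h with serial luminescence reads.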

[7] = A CellTox Green Cytotoxicity Assay to monitor cytotoxicity in HEK293 cells - 0 hour (AID 1224869); also: nearly all actives have a fitted effect of over 50% in size
Method in brief: (§3)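 Homogeneous no-lysis format: HEK293 cell suspension mixed with CellTox Green reagent, seeded, incubated 5 h at 37 C/5% CO2, then dosed by pintool with compound in DMSO.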

[8] = qHTS RealTime-Glo MT Cell Viability Assay in HepG2 cells - 40 hour (AID 1224870); also: nearly all actives have a fitted effect of over 50% in size
Method in brief: (§4)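 HepG2 cells (600/well) mixed with RealTime-Glo MT reagent, settled 5 h at 37 C/5% CO2 before compound addition. Nonlytic NanoLuc luminescence from viable-cell prosubstrate reduction read repeatedly during 40 h treatment at 37 C.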

[9] = A CellTox Green Cytotoxicity Assay to monitor cytotoxicity in HEK293 cells - 40 hour (AID 1224871); also: nearly all actives have a fitted effect of over 45% in size
Method in brief: as §3

[10] = qHTS RealTime-Glo MT Cell Viability Assay in HEK293 cells - 16 hour (AID 1224872)
Method in brief: as §2

[11] = qHTS RealTime-Glo MT Cell Viability Assay in HepG2 cells - 8 hour (AID 1224873); also: nearly all actives have a fitted effect of over 55% in size
Method in brief: as §4

[12] = qHTS RealTime-Glo MT Cell Viability Assay in HEK293 cells - 40 hour (AID 1224874); conditions: RealTime-Glo luminescence; max response: hits give low values; also: nearly all actives have a fitted effect of over 50% in size
Method in brief: (§5)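 Measured as luminescence from the same continuously cultured HEK293 wells at successive time points (0, 8, 16, 24, 32, 40 h) after compound addition. Reagent present from seeding; dosing at 5 h; incubation 37 C.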

[13] = A CellTox Green Cytotoxicity Assay to monitor cytotoxicity in HEK293 cells - 24 hour (AID 1224875); also: nearly all actives have a fitted effect of over 45% in size
Method in brief: as §3

[14] = A CellTox Green Cytotoxicity Assay to monitor cytotoxicity in HepG2 cells - 16 hour (AID 1224876); also: nearly all actives have a fitted effect of over 45% in size
Method in brief: (§6)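 Fluorescent DNA-binding dye, 600 HepG2 cells/well, 5 h preincubation then compound in DMSO; same plates read at 0–40 h, 37 C.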

[15] = qHTS RealTime-Glo MT Cell Viability Assay in HepG2 cells - 32 hour (AID 1224877); also: nearly all actives have a fitted effect of over 55% in size
Method in brief: as §1

[16] = A CellTox Green Cytotoxicity Assay to monitor cytotoxicity in HepG2 cells - 24 hour (AID 1224878); also: nearly all actives have a fitted effect of over 45% in size
Method in brief: as §6

[17] = A CellTox Green Cytotoxicity Assay to monitor cytotoxicity in HepG2 cells - 40 hour (AID 1224879); also: nearly all actives have a fitted effect of over 40% in size
Method in brief: as §6

[18] = qHTS RealTime-Glo MT Cell Viability Assay in HEK293 cells - 0 hour (AID 1224880)
Method in brief: as §5

[19] = qHTS assay to identify small molecule antagonists of the estrogen related receptor (ERR) signaling pathway from Tox21 library (AID 1224848); also: nearly all actives have a fitted effect of over 50% in size
Method in brief: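 Compounds dissolved in DMSO are pin-transferred onto ERR reporter cells (2,000 per well) that have settled for 6 h at 37 C. Plates then incubate 18 h at 37 C before ONE-Glo luciferase reagent and a luminescence read 30 min later.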

[20] = qHTS assay to identify small molecule agonists of the estrogen related receptor (ERR) signaling pathway from Tox21 library (AID 1224849; calls by dose curve; also: nearly all actives have a fitted effect of over 15% in size); conditions: ERR reporter cell line, ONE-Glo luciferase, 18 h; at 92.4 µM (top of the series) unless noted
Method in brief: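 Reporter cells (ERR, NTP source) treated with Tox21 10K compounds 18 h, 37 C. Readout: ONE-Glo luminescence, 30 min RT.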
% is scaled to controls: 0 for no effect and ±100 for the full control effect.

CCO[C@H](Cc1ccc(OCCc2ccc(OS(C)(=O)=O)cc2)cc1)C(=O)O
inactive: Potency [1] | Potency [2] | Potency [3] | Potency [4] | Potency [5] | Potency [6] | Potency [7] | Potency [8] | Potency [9] | Potency [10] | Potency [11] | max response [12] 10.3% | Potency [13] | Potency [14] | Potency [15] | Potency [16] | Potency [17] | Potency [18]

CN(C)CCN(Cc1ccc(Cl)cc1)c1ccccn1
inactive: Potency [1] | Potency [2] | Potency [3] | Potency [5] | Potency [6] | Potency [7] | Potency [8] | Potency [9] | Potency [10] | max response [12] -11% | Potency [13] | Potency [15] | Potency [16] | Potency [17] | Potency [18]

CCOC(=O)COC(=O)c1cc(Oc2ccc(C(F)(F)F)cc2Cl)ccc1[N+](=O)[O-]
inactive: Potency [1] | Potency [2] | Potency [3] | Potency [7] | Potency [8] | Potency [13] | Potency [14] | Potency [15] | Potency [16] | Potency [17] | Potency [18]

O=[N+]([O-])c1ccc(NCCO)c(OCCO)c1
inactive: Potency [1] | Potency [2] | Potency [4] | Potency [19] | activity change, positive = activation [20] -14.5% | Potency [5] | Potency [6] | Potency [7] | Potency [8] | Potency [9] | Potency [11] | max response [12] -13.3% | Potency [15] | Potency [16] | Potency [17] | Potency [18]

CC[N+]1(CC)CCC(=C(c2ccccc2)c2ccccc2)C1C (centres undefined)
inactive: Potency [1] | Potency [2] | Potency [3] | Potency [5] | Potency [7] | Potency [8] | Potency [9] | Potency [10] | Potency [11] | Potency [13] | Potency [14] | Potency [15] | Potency [16] | Potency [17] | Potency [18]

C/C=C/C(=O)CC
inactive: activity change, negative = cytotoxicity [1] -6.33% [at 15.8 µM] | activation (H2AX phosphorylation) [2] -0.233% [at 31.6 µM] | activation [3] -0.782% [at 15.8 µM] | activity change, negative = cytotoxicity [4] 0.284% [at 31.6 µM] | activity change, negative = cytotoxic [6] 1.19% [at 15.8 µM] | cytotoxicity [7] 1.29% [at 15.8 µM] | activity change, negative = cytotoxic [8] 1.82% [at 15.8 µM] | activity change, negative = cytotoxicity [10] 1.69% [at 15.8 µM] | viability change, negative = cytotoxic [11] 1.2% [at 15.8 µM] | max response [12] 4.11% | cytotoxicity increase [14] -0.573% [at 15.8 µM] | activity change, negative = cytotoxic [15] 0.591% [at 15.8 µM] | cytotoxicity [16] 1.31% [at 15.8 µM] | cytotoxicity increase [17] -0.322% [at 15.8 µM] | activity change, negative = cytotoxicity [18] 9.44% [at 15.8 µM]

CCCCCCCN
inactive: Potency [1] | Potency [2] | Potency [3] | Potency [4] | Potency [6] | Potency [7] | Potency [8] | Potency [9] | Potency [11] | max response [12] -2.68% | Potency [13] | Potency [14] | Potency [15] | Potency [16] | Potency [17] | Potency [18]

C[C@@H]1C[C@H]2O[C@@]3(O[C@@H]2C(C)(C)O)[C@H](O)[C@@]2(C)[C@@H]4CC[C@H]5C(C)(C)[C@@H](O[C@@H]6OC[C@@H](O)[C@H](O)[C@H]6O)CC[C@@]56C[C@@]46CC[C@]2(C)[C@@H]13
inactive: Potency [1] | Potency [2] | Potency [3] | Potency [19] | activity change, positive = activation [20] -12.2% [at 42.5 µM] | Potency [5] | Potency [6] | Potency [7] | Potency [8] | Potency [9] | Potency [10] | Potency [11] | max response [12] -15.4% | Potency [13] | Potency [14] | Potency [15] | Potency [16] | Potency [17]
